Data: PubChem BioAssay (NCATS)
The source made the active and inactive calls. Calls follow the shape of the dose curve; as a rule, active = well fitted curve in the direction sought with a large enough effect; inconclusive = small, poorly fitted or top-dose-only effect, or effect the other way, or another doubt; inactive = no such curve, though single readings can be large or run the other way.

Assay: qHTS for inhibitors of adenylyl cyclases using a fission yeast platform: a pilot screen against the NCATS LOPAC library (AID 1347410)
Details: S. pombe CHP2027, fbp1-GFP fluorescence, 18 h, yeast expressing mammalian AC9 and human GNAS; series mostly up to 57.5 µM
Source text: PI: Charles S. Hoffman Ph.D
Boston College, 140 Commonwealth Ave., Chestnut Hill, MA
Assay Development and Screening Technology Laboratory (ADST)
National Center for Advancing Translational Sciences (NCATS), Rockville, MD
National Institute of Health (NIH), Bethesda, Maryland
The fission yeast Schizosaccharomyces pombe uses a cAMP signaling pathway to link glucose-sensing to Protein Kinase A activity in order to regulate cell growth, sexual development, gluconeogenesis, and exit from stationary phase. Here, we describe the successful functional expression of all ten mammalian adenylyl cyclase (AC) genes, along with the human GNAS G-alpha gene in this organism. By measuring expression of a PKA-repressed fbp1-GFP reporter together with direct measurements of intracellular cAMP levels, one can detect both basal AC activity from all ten AC genes as well as GNAS-stimulated activity from eight of the nine transmembrane ACs (tmACs; AC2-AC9).
Further confirmation and validation of active compounds lead to the identification of diphenyleneiodonium chloride (DPI) as an inhibitor of basal AC activity. This fluorescence based fbp1-GFP-GNAS screening technology could facilitate the development of therapeutic compounds that target GNAS or the ACs, an area in which there is significant unmet need.
The gain-of-signal output is not substantially affected by cytotoxic compounds within the library.
Getz RA, et al., A fission yeast platform for heterologous expression of mammalian adenylyl cyclases and high throughput screening, Cellular Signaling, 2019, 60: 114-121. doi.org/10.1016/j.cellsig.2019.04.010.
PROTOCOL TABLE (as described by Inglese J, Shamu CE and Guy RK. 2007)
SEQUENCE No. (e.g., 1, 2, 3, etc.); […] (e.g., Cells, Incubation, Reagent, etc.); VALUE; DESCRIPTION.
1; Dispense growth medium; 2 uL; black, clear bottom, low base, 1536-well Aurora assay plate.
2; Compounds and control; 23 nL; Kalypsis pin tool (Wako USA) equipped with a 1536-well pin head to transfer to the assay plates.
3; Dispense yeast cells; 2 uL; CHP2027 cells.
4; Incubation; 18 hours (dark at 30C); Non-humidified microbial incubator.
5; Detector; 425V; Fluorescence; laser scanning cytometry.
NOTES (numbers refer to Sequence numbers above)
1. S. pombe growth medium EMM containing histidine, lysine, and uracil was initially dispensed into the assay plate to avoid yeast contamination using a Multidrop Combi dispenser (Thermo Fisher Scientific).
2. 10 mM stock solution of DPI (Sigma-Aldrich D2926) dissolved in DMSO was used as a 16-point dose response positive control, while 1.11 mM DPI stock solution was used as a single point max response positive control. Solvent DMSO was used as the negative control. Control DPI was transferred as a single-dose (column 3; rows 1-32; 1.11 mM stock), and multi-dose (column 4; rows 1-32; 10mM stock; 1:1.5 dilution; 16pnt titration) positive controls. Vehicle control DMSO was pinned into column 1-2, rows 1-32. Lopac compounds were pinned into columns 5-48 resulting to a final concentration range 57 µM to 78.4 nMControl DPI stock (10 mM) was prepared by dissolving 10 mg in 3.18 mL DMSO; while 1.11 mM DPI stock was prepared by mixing 100 uL of 10 mM DPI with 800 uL DMSO. To create the control plates, we initially start with a 384-well compound working plate. With a repeater pipette, (a.) 16 uL/well of 1.11 mM DPI was added to column 3; (b.) 16 uL/well of DMSO was added into rows 2-16 of column 4; (c.) 50 uL/well of DPI added to rows 1 and 2 of column 4; (d.) 32 uL serial dilution (two-thirds-fold) from rows 2 to 16 of column 4 with manual pipette. From the 384-well compound working plate, 7 uL of respective control compound was transferred to respective columns of the 1536-well compound plate using a multichannel pipette.
3. S. pombe CHP2027 (AC9-GNAS-PDE4D2) expressing fbp1-GFP cells were grown at 30C in EMM medium containing histidine, lysine, and uracil. […]

Question: For O=Nc1c(-c2c(O)[nH]c3ccccc23)[nH]c2ccccc12, which outcome is on record?
Answer: Its outcome is “inactive”.

Question: Which outcome does the source give for S=C(Nc1ccccc1)Nc1nccs1 here?
Answer: Its outcome is “inactive”.

Question: For O=C1c2ccccc2C(=O)c2c(NCCc3ccc(O)cc3)ccc(NCCc3ccc(O)cc3)c21, which outcome is on record?
Answer: Its outcome is “inactive”.

Question: With N.N.O=C(O)C1(C(=O)O)CCC1.[Pt+2] as the compound, how does the outcome read?
Answer: The outcome was “inactive”.

Question: With CCc1ccc(/C=C2/SC(=S)NC2=O)cc1 as the compound, how does the outcome read?
Answer: The outcome was “inactive”.

Question: For Nc1c(S(=O)(=O)O)cc(Nc2ccc(Nc3nc(Cl)nc(Nc4ccc(S(=O)(=O)O)cc4)n3)c(S(=O)(=O)O)c2)c2c1C(=O)c1ccccc1C2=O, which outcome is on record?
Answer: The outcome was “inactive”.

Question: Which outcome does the source give for Oc1cc2c(c(Cl)c1O)CCNCC2c1ccccc1 (stereo not drawn) here?
Answer: The outcome was “inactive”.

Question: Which outcome does the source give for Cc1cccc(/C=C/c2ccccc2)n1 here?
Answer: Its outcome is “inactive”.

Question: With CN1C2CCCC1CC(NC(=O)c1nn(C)c3ccccc13)C2 (stereo not drawn) as the compound, how does the outcome read?
Answer: The outcome was “inactive”.

Question: With C[C@H](Cc1ccccc1)Nc1ncnc2c1ncn2[C@@H]1O[C@H](CO)[C@@H](O)[C@H]1O as the compound, how does the outcome read?
Answer: The outcome was “inactive”.

Question: For CC[N+](CC)(CC)CC, which outcome is on record?
Answer: Its outcome is “inactive”.

Question: With N#C/C(=C\c1ccc(O)c(O)c1)C(=O)Nc1ccccc1 as the compound, how does the outcome read?
Answer: Its outcome is “inactive”.

Question: With C/C=C/CC(C)C(O)C1C(=O)NC(CC)C(=O)N(C)CC(=O)N(C)C(CC(C)C)C(=O)NC(C(C)C)C(=O)N(C)C(CC(C)C)C(=O)NC(C)C(=O)NC(C)C(=O)N(C)C(CC(C)C)C(=O)N(C)C(CC(C)C)C(=O)N(C)C(C(C)C)C(=O)N1C (stereo not drawn) as the compound, how does the outcome read?
Answer: Its outcome is “inactive”.
